The values that follow come from PubChem BioAssay AID602364 (National Center for Advancing Translational Sciences (NCATS), 2012).

Records with an inconclusive call do not appear. Where a call stands in place of a potency, no number is given. Active and inactive are the calls of the source. Calls follow the shape of the dose curve; as a rule, active = well fitted inhibition curve with a large enough effect; inconclusive = small, poorly fitted or top-dose-only effect; inactive = flat fitted curve, though single readings scatter.

The target in the assay is Luciferin 4-monooxygenase (Photinus pyralis) (UniProt P08659). Nature of the assay: FLuc inhibitory activity for the follow-up compounds in a biochemical assay with 1mM ATP. The settings on record: purified P. pyralis luciferase, luminescence; series mostly up to 57.5 µM. A digest of the protocol: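 qHTS, 12 concentrations from ~60uM down to 0.3nM, against 10nM firefly luciferase; substrates at 1mM ATP and 10uM D-luciferin, in 50mM Tris acetate pH 7.5, 10mM Mg acetate; light output imaged.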
Luciferin 4-monooxygenase (Photinus pyralis), sequence (P08659 whole entry, looked up): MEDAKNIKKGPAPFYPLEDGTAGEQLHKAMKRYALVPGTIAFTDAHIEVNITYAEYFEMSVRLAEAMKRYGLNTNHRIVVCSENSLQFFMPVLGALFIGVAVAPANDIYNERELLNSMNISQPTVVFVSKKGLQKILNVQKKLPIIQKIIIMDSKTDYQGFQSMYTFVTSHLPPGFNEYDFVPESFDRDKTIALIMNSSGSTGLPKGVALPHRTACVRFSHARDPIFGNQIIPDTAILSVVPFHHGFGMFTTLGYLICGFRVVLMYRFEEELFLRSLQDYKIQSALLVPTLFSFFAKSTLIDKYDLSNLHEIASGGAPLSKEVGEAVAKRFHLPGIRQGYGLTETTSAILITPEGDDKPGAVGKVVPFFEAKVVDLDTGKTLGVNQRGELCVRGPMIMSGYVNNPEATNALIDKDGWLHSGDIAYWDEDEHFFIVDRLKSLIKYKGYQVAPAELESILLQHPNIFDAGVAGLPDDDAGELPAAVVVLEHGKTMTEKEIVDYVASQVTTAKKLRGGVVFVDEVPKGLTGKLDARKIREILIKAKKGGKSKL
On to `COc1ccc2nc(NC(=O)CCc3ccc(OC)c(OC)c3)sc2c1`, for which the Potency entry was “inactive”.
Take `COc1cc(C(=O)Nc2cc(C)c(O)c(-c3nc4ccccc4s3)c2)cc(OC)c1OC`: the Potency result is “inactive”.
On to `O=C(Nc1ccccc1C(=O)O)c1cccc(NC(=O)c2ccccc2Br)c1`, for which the Potency was 36.6 µM (active).
